An excerpt weighted towards active compounds, which were near 2.1% of everything screened.
YB-1 expression: YB-1 expression inhibition; U2OS, qRT-PCR YB-1 vs CDIP delta delta Cp, 16 h; hits give high values; zero = DMSO, each unit about twofold; delta delta Cp (YB-1 minus CDIP) (concentration not given with the values); 30,000 tested, 0.37% active; AID 434959;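 active = delta delta Cp rounded down to an integer at or above 3, about 3 SD of DMSO wells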;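 note: higher means less YB-1 transcript or more CDIP transcript relative to DMSO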
U2OS ROS induce: cancer cell ROS induction; U2OS ROS induction, H2DCF-DA fluorescence; ROS induction (% of piperlongumine), % at 10 µM; 46,000 tested, 2% active; AID 624156; in the data active = ROS induction above about 79%, passing the limit was not always enough; inconclusive = no clear call, values can overlap the other calls
Of the large screens only hits and unclear results are named; the others gave an inactive call.

CC(C)CSCC1OC(n2cnc3c(N)ncnc32)C(O)C1O (stereo not given)	none (no result: YB-1 expression)
CCn1c(C(=O)NCc2ccccc2)cc2oc3ccccc3c21	none (no result: YB-1 expression)
O=C1CCC(=O)N1CCc1c[nH]c2ccc(OCc3ccccc3)cc12	none (no result: YB-1 expression)
COc1ccc([Si](C)(C)[C@@H]2[C@@H](CCO)O[C@]3(C(=O)N(Cc4ccccc4)c4ccc(N5CCOC5=O)cc43)[C@H]2C)cc1	none
COc1ccc(C2C(C#N)=C(N)OC3NN=C(C)C32)cc1COc1cccc(Cl)c1 (stereo not given)	none (no result: YB-1 expression)
C=CCN1C(=O)C2(C(C#N)=C(N)Oc3c2c(=O)oc2ccccc32)c2ccccc21 (stereo not given)	none
C=CCNc1nc(Nc2ccc(-c3nc4ccccc4o3)cc2)nc(OCC)n1	none (no result: YB-1 expression)
C[C@@H]1CN([C@@H](C)CO)C(=O)Cc2cc(NC(=O)NC3CCCCC3)ccc2O[C@@H]1CN(C)Cc1ccc(-c2ccccc2)cc1	none
COc1ccc(S(=O)(=O)N(C)C[C@H]2Oc3ccc(NC(=O)Nc4ccc(F)cc4)cc3C(=O)N([C@H](C)CO)C[C@@H]2C)cc1	none
Cc1nc2c(ccc3nc(NC(=O)c4cccc(Oc5ccccc5)c4)sc32)s1	none (no result: YB-1 expression)
N#CC(C(=O)C(F)(F)F)c1nc2ccccc2[nH]1 (stereo not given)	none (no result: YB-1 expression)
O=C(c1nc2ccccc2[nH]1)N1CCOCC1	none (no result: YB-1 expression)
CCOC(=O)c1cnc2ccc(OCC)cc2c1NC(C)CC (stereo not given)	none
Cc1nc(NCCc2ccccc2)c2c3c(sc2n1)CCCC3	U2OS ROS induce 127 (no result: YB-1 expression)
C(=Nc1ccc(N2CCOCC2)cc1)c1ccc(Sc2nc3ccccc3[nH]2)o1	none (no result: YB-1 expression)
CC(C)(C)c1ccc(-c2nnc(SCC(=O)Nc3ccccc3[N+](=O)[O-])o2)cc1	none (no result: YB-1 expression)
O=C1c2ccccc2-c2c(NCCc3ccccc3)c(=O)[nH]c3cccc1c23	U2OS ROS induce 813
COc1ccc(NC(=O)N(C)C[C@@H]2Oc3ccc(NC(=O)C4CC4)cc3CC(=O)N([C@H](C)CO)C[C@H]2C)cc1	U2OS ROS induce 119.6
OC(COc1ccc(F)cc1)(c1ccc(Cl)cc1)c1ccc(Cl)cc1	none
C[C@H](CO)N1C[C@H](C)[C@@H](CN(C)Cc2ccc(C(F)(F)F)cc2)Oc2c(NC(=O)Nc3ccc4c(c3)OCO4)cccc2C1=O	U2OS ROS induce 92.2
C[C@@H]1CN([C@H](C)CO)C(=O)c2cc(NC(=O)c3ccncc3)ccc2O[C@@H]1CN(C)Cc1ccc(-c2ccccc2)cc1	U2OS ROS induce 113
O=C1O[C@@H](c2ccccc2)[C@@H](c2ccccc2)N2[C@@H](c3ccccc3OCCO)[C@]3(C(=O)Nc4ccccc43)[C@@H](C(=O)O)[C@H]12	none
COc1cc(O)c2c(=O)cc(-c3ccc(OC)c(-c4c(O)cc(O)c5c(=O)cc(-c6ccc(O)cc6)oc45)c3)oc2c1	U2OS ROS induce 179
C[C@@H]1CN([C@H](C)CO)C(=O)c2cc(NC(=O)Cc3ccccc3)ccc2O[C@H]1CN(C)Cc1ccc(-c2ccccc2)cc1	U2OS ROS induce 100
C[C@@H]1CN([C@H](C)CO)C(=O)c2cc(NC(=O)Nc3ccc(C(F)(F)F)cc3)ccc2O[C@H]1CN(C)C(=O)Nc1ccc2c(c1)OCO2	none
COc1ccc([Si](C)(C)[C@@H]2[C@@H](CCO)O[C@]3(C(=O)N(Cc4cccc(N5CCOC5=O)c4)c4ccccc43)[C@H]2C)cc1	U2OS ROS induce 100.9
C[C@H](CO)N1C[C@H](C)[C@H](CN(C)C(=O)Nc2ccc3c(c2)OCO3)Oc2ccc(NS(C)(=O)=O)cc2CC1=O	U2OS ROS induce 123
O=c1c2ccccc2n2c(-c3ccccc3)nnc2n1CCc1ccccc1	none (no result: YB-1 expression)
C[C@@H]1CN([C@@H](C)CO)C(=O)Cc2cc(NC(=O)NC3CCCCC3)ccc2O[C@@H]1CN(C)Cc1ccccc1	none
Clc1cccc(/C=N/N2CCN(Cc3ccccc3)CC2)c1Cl	none (no result: YB-1 expression)
COc1ccc(NC(=O)N(C)C[C@H]2Oc3ccc(NC(=O)C4CC4)cc3CC(=O)N([C@H](C)CO)C[C@H]2C)cc1	none
CCOc1ccccc1NC(=S)NCC(C)CSc1ccc(C)cc1 (stereo not given)	none (no result: YB-1 expression)
C=C(C)C(=O)O[C@H]1CC(=C)C2C[C@H](O)[C@](O)(CO)C2[C@H]2OC(=O)C(=C)[C@H]12 (stereo not given in full)	U2OS ROS induce 186.0
CCOC(=O)c1cnc2ccc(OCC)cc2c1N1CCN(c2ccccc2)CC1	U2OS ROS induce 127.7
O=C1NN=C(c2ccccc2)/C1=C1\OC(c2ccccc2)=CS1	U2OS ROS induce 137.9
CCOC(=O)N1CCN(C(=O)CSc2nnc(Cc3cccn3C)n2-c2ccc(F)cc2)CC1	none (no result: YB-1 expression)
N#CC1=C(SCC(=O)Nc2ccccc2)NC(=O)CC1c1ccccc1 (stereo not given)	none (no result: YB-1 expression)
COc1cc(C2C(C#N)=C(C)Nc3oc(C)nc32)ccc1OCCN1CCOCC1 (stereo not given)	U2OS ROS induce 116
Cc1cc(I)ccc1NC(=O)CN(c1cccc(F)c1)S(C)(=O)=O	none (no result: YB-1 expression)
C[C@H](CO)N1C[C@H](C)[C@H](CN(C)Cc2ccc(Oc3ccccc3)cc2)Oc2ccc(NS(=O)(=O)c3cn(C)cn3)cc2CC1=O	none
CCSC1=C(C#N)C(=O)NC(C(C)C)S1 (stereo not given)	none
COC(=O)c1ccccc1NC(=O)c1c(C)nn(-c2ccccc2)c1-n1cccc1	U2OS ROS induce 126 (no result: YB-1 expression)
CCc1ccc(NC(=O)CC(NCc2ccccc2)C(=O)O)cc1 (stereo not given)	none (no result: YB-1 expression)
COc1ccc(CCNC(=O)c2ccc3c(=O)n(CC4CCCO4)c(=S)[nH]c3c2)cc1OC (stereo not given)	none
COc1cccc(Nc2nc(C3(C)CC4(CC(C)OC4=O)C(=O)O3)cs2)c1 (stereo not given)	U2OS ROS induce 92 (no result: YB-1 expression)
C[C@@H]1CCCCO[C@@H](CN(C)C(=O)CCCN(C)C)[C@@H](C)CN([C@H](C)CO)C(=O)c2cc(NS(=O)(=O)c3ccc(F)cc3)ccc2O1	none
O=C1Nc2ncccc2OC1c1ccccc1 (stereo not given)	none (no result: YB-1 expression)
Fc1nc(Nc2ccccc2)c2c(c1Cl)Oc1ccccc1O2	none (no result: YB-1 expression)
COC(=O)c1c(NC(=O)C2CC(=O)NN2Cc2ccccc2)sc2c1CCC2 (stereo not given)	U2OS ROS induce 149 (no result: YB-1 expression)
COc1ccc(C(=O)COc2ccc(NC(=O)c3cccc([N+](=O)[O-])c3)cc2)cc1	none (no result: YB-1 expression)
C[C@H]1CN([C@@H](C)CO)C(=O)c2cccc(NC(=O)Nc3ccc4c(c3)OCO4)c2O[C@@H]1CN(C)Cc1ccc(C(=O)Nc2ccccc2N)cc1	U2OS ROS induce 123.2
COc1cc(OC)c(NC(=O)c2c(C)nn(-c3ccccc3)c2-n2cccc2)cc1Cl	none (no result: YB-1 expression)
O=C(c1ccc(Cl)cc1)N1CCN(c2ccc([N+](=O)[O-])c(NCc3ccccn3)c2)CC1	none (no result: YB-1 expression)
O=C1CN(S(=O)(=O)c2ccc3[nH]c(=O)ccc3c2)CC(=O)N1CCc1ccccc1	none (no result: YB-1 expression)
COc1ccc2[nH]c3c(=O)n(CCCCC(=O)Nc4ccccc4)c(=S)[nH]c3c2c1	none (no result: YB-1 expression)
C[C@H](CO)N1C[C@H](C)[C@@H](CN(C)Cc2ccc(-c3ccccc3)cc2)Oc2ccc(NC(=O)c3ccncc3)cc2C1=O	none
COC(=O)COc1ccc(NC(=O)c2ccc(OC)c([N+](=O)[O-])c2)cc1	U2OS ROS induce 118 (no result: YB-1 expression)
COC(=O)CCCCCCC(=O)N/N=C/c1ccc(F)cc1	none
COc1ccc(CN(C)C[C@@H]2Oc3ccc(NC(=O)C4CC4)cc3CC(=O)N([C@H](C)CO)C[C@@H]2C)cc1	U2OS ROS induce 104.0
CC(=O)Nc1ccccc1NC(=O)COc1ccc([N+](=O)[O-])cc1	none (no result: YB-1 expression)

Screening results as filed in PubChem BioAssay.
